In the supplement of paper PMC3334620:
Over roughly 33,000 sequences, “E-score (-0.5 to 0.5)” has its median near -0.035; the highest 2% begin near 0.35. This excerpt belongs to a sample that is enriched for the highest values.

Molecular target: T1, Pdr3 (UniProt P33200)
T1 sequence: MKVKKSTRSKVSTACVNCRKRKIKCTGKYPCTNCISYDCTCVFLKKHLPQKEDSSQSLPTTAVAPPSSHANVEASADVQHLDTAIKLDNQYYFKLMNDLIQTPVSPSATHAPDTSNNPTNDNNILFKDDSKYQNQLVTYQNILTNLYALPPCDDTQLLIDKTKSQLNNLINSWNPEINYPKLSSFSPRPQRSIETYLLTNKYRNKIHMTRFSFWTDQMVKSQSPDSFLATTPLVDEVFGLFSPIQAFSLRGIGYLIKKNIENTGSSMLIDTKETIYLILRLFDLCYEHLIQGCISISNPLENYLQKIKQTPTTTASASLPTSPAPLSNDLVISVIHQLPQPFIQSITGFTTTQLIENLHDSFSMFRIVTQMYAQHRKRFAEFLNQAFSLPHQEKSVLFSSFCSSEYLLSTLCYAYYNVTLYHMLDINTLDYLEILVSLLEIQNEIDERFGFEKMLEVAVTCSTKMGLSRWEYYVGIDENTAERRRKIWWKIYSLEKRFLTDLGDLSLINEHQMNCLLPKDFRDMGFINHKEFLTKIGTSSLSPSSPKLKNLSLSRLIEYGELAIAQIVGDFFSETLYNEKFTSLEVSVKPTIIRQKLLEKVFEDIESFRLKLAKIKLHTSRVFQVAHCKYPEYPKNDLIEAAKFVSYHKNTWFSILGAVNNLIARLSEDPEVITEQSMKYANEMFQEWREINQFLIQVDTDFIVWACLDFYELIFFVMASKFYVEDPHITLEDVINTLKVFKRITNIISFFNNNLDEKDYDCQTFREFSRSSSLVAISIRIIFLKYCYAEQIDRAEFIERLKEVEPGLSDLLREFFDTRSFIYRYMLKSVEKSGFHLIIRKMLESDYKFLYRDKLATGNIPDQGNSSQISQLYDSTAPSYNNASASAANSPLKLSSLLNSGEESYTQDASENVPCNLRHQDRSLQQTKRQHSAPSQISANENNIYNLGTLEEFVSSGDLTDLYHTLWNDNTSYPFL
Test: PBM E-score (8-mer binding enrichment) (E-score (-0.5 to 0.5)); higher = stronger / more preferred TF binding
Conditions: protein concentration: 200 nM; construct: GST-full length
In short: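 For each ungapped eight-base word taken together with its reverse complement, the Universal PBM Analysis Suite assigned an E-score. Binding data came from GST-tagged yeast transcription factors, applied at about 100-200 nM, on universal all-10-mer Agilent arrays made double-stranded by primer extension. Fluorescent anti-GST marked bound protein, and scans were normalised with masliner.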

Row | Sequence | PBM E-score
1 | GACGGACA | 0.335
2 | ACCCCGTA | 0.006
3 | ATGGAAAG | 0.0226
4 | CTAGGGAG | -0.205
5 | AGGCGGAG | 0.174
6 | CGCGCGCC | 0.241
7 | CACAGAAG | -0.109
8 | TCGCGGAA | 0.404
9 | CGCTCGGA | 0.359
10 | CGGAGCGC | 0.266
11 | CGTGGAAG | 0.208
12 | ACTTGGTG | -0.141
13 | CATTCTCC | -0.105
14 | CCTCCGAA | 0.152
15 | GCCCTAAA | -0.219
16 | AGGAAGCG | 0.0228
17 | AAGTTCCT | 0.0364
18 | GCAGGAAA | -0.081
19 | AAGCCTGT | 0.028
20 | AGCGTGGG | -0.253
21 | GTTGCGGA | 0.236
22 | CTTGTCCC | 0.19
23 | ATCCCACC | 0.266
24 | ATGCCAGC | -0.22
25 | AGAATGCG | 0.0628

Row | Sequence | PBM E-score
26 | ACGCGGGC | 0.17
27 | ACTCCCGG | 0.356
28 | AGTTCCTA | 0.0135
29 | CATTCGGA | 0.356
30 | CGCGGTCC | 0.384
31 | GCGGACCA | 0.366
32 | GCGTTCCC | 0.139
33 | AATACCCC | 0.188
34 | GAACCCCA | 0.211
35 | CGCGGACG | 0.342
36 | AGTATTGC | -0.0115
37 | CCAGGTTA | -0.0429
38 | GCCGCGCA | 0.188
39 | ACGCTGGG | -0.0598
40 | CTGTTGAC | -0.162
41 | CCGGAGAA | 0.385
42 | GCGGACCC | 0.336
43 | AAGCGAAG | -0.0806
44 | ACACAGGG | 0.0204
45 | GCGGGAAA | 0.332
46 | GCCCGGGC | 0.427
47 | CCGGATAA | 0.396
48 | AGAGGACA | -0.0484
49 | CTTGTTCC | 0.207
50 | ACTCCGGC | 0.315

Row | Sequence | PBM E-score
51 | CGCTTCCG | 0.419
52 | CGCGGAAA | 0.476
53 | AGCGGTAC | -0.0325
54 | ATCCGAAC | 0.316
55 | AATTCGGA | 0.365
56 | CGAAAAAG | 0.159
57 | GACGGATA | 0.251
58 | CGAAGGTA | 0.0358
59 | GCCCGGAC | 0.282
60 | AACCGGGA | 0.243
61 | GCCGGGCA | 0.282
62 | GACAAGTA | 0.00093
63 | CCTTCCGC | 0.38
64 | CGCCCGGA | 0.396
65 | CGTTTTAG | -0.195
66 | AATATTCA | 0.0722
67 | CCTCGGCC | 0.251
68 | ACAATGCA | 0.0617
69 | ACCCGGTA | 0.215
70 | TAAACGGA | 0.366
71 | ATCCGCGC | 0.309
72 | ACAACCGC | 0.202
73 | ACGATCCC | 0.183
74 | CGCGAGCG | 0.106
75 | CGGAACCG | 0.482

Row | Sequence | PBM E-score
76 | AAATACGG | 0.0148
77 | ACCCGGCG | 0.276
78 | CCACGGAG | 0.429
79 | ACCAGCAA | 0.0732
80 | CCTTTCCC | 0.235
81 | CGGCGAAG | 0.154
82 | AACTTCCG | 0.388
83 | ACTTCCGC | 0.385
84 | ACGCCCAA | 0.00636
85 | ACGGAGCC | 0.305
86 | ACAGAGCT | -0.292
87 | AACGGAGT | 0.373
88 | CAGGGCTA | -0.258
89 | CAGGCGTA | -0.145
90 | ATGGAATC | 0.205
91 | CGCCTCAC | 0.152
92 | AGGGACCG | -0.128
93 | AAGGTCAG | -0.201
94 | TAGCGGAA | 0.357
95 | AGGAATTC | -0.00951
96 | CACCCAGC | -0.0529
97 | CTGCGGTA | -0.0102
98 | CGGATACC | 0.31
99 | AAAACCAA | -0.0135
100 | CCGGGCCA | 0.346

Row | Sequence | PBM E-score
101 | AAGCAGCG | 0.017
102 | ATAGAAAG | -0.0611
103 | AATCCCGG | 0.407
104 | ACAGGGTA | -0.12
105 | ACGCTATG | -0.187
106 | CCTTGACA | -0.209
107 | CTGAAGCA | -0.199
108 | GCGGAAAA | 0.397
109 | CACTTACG | 0.121
110 | TCGATAGA | -0.125
111 | CATCCGCG | 0.359
112 | TATCACGA | -0.126
113 | CGCGGAGA | 0.415
114 | GGTCGGAA | 0.4
115 | CCACAGGA | -0.15
116 | CAACTTCC | 0.225
117 | GGCCAGAC | 0.075
118 | GCTCGGAA | 0.413
119 | CTTTCCCA | 0.0901
120 | CGGCGGCA | 0.226
121 | CACGCGGC | -0.00292
122 | AACGCATC | -0.139
123 | GAGGGTTA | -0.131
124 | AACGGATC | 0.367
125 | GGGAAGGA | -0.00585

Row | Sequence | PBM E-score
126 | CCGCCAGC | 0.105
127 | TCTCGTCA | -0.0279
128 | ACGCCGGC | 0.385
129 | CTGGAAAA | 0.144
130 | ACATGAGG | -0.0733
131 | ATATCCGG | 0.384
132 | CTGCCCCA | -0.045
133 | CCGATTCG | 0.25
134 | GAACATAC | 0.0175
135 | AGGGAATG | -0.0936
136 | ATACAGAG | -0.223
137 | ACCCTCGG | 0.156
138 | CGGAAATA | 0.45
139 | CGGGATCA | 0.344
140 | ACCGCGTC | 0.0777
141 | GCCACGGC | 0.0607
142 | AACGGGAC | 0.217
143 | CATCTCCG | 0.377
144 | AACTCCTG | -0.193
145 | AATCTCTG | -0.185
146 | TCCGGAAA | 0.466
147 | CCCCCGGA | 0.311
148 | TTGGAAAA | -0.141
149 | CTCCGTAC | 0.162
150 | CGGAAAAG | 0.415

Row | Sequence | PBM E-score
151 | AGTTCCGA | 0.456
152 | ACTCAACC | -0.035
153 | CATTTCCA | -0.0296
154 | ACGGCGCC | 0.243
155 | TCCCGGGA | 0.485
156 | GGGAATAA | 0.199
157 | GCGCGGTA | 0.28
158 | AAATCCAT | 0.17
159 | AAATCCGT | 0.246
160 | GTTCGGAA | 0.431
161 | ACCGCGGT | 0.4
162 | AGCCCGGA | 0.355
163 | AAACCCGC | 0.258
164 | GCGGATCA | 0.296
165 | AACCGGAG | 0.326
166 | GGATCCGA | 0.399
167 | ACCGATGG | -0.0565
168 | CATCCGTA | 0.282
169 | GGCCGATA | 0.0764
170 | TACCGGGA | 0.347
171 | AATAGGCG | 0.313
172 | AATATTAA | 0.244
173 | GGAGATGA | 0.094
174 | CCGGGAAA | 0.344
175 | CAATCCGA | 0.271

Row | Sequence | PBM E-score
176 | ATAAGAGG | 0.0703
177 | ACCACGGC | 0.135
178 | ATCCGAAA | 0.248
179 | AGGGATTA | -0.132
180 | ACCGGCGA | 0.281
181 | CGCGAGGA | 0.135
182 | GCGGCCGA | 0.222
183 | GTCGCGAA | 0.0709
184 | AGGAATCA | -0.0475
185 | CCACCGGA | 0.428
186 | GCTAGAGC | -0.272
187 | ATCGCATC | 0.121
188 | CACTTAGA | -0.119
189 | CTAGGTGC | -0.121
190 | AATATTTG | 0.0496
191 | AACCCGGC | 0.289
192 | ATGCTCTC | -0.108
193 | ACCAGGCG | -0.0145
194 | AACACCCC | 0.0302
195 | ATCACCCC | 0.0523
196 | CCACCGGG | 0.257
197 | ACTAGAAA | -0.213
198 | AACTCGAC | 0.0587
199 | ATGCACAA | -0.0898
200 | TCGGATCA | 0.303

Row | Sequence | PBM E-score
201 | ATCCCTGG | -0.0752
202 | GGCACTAA | 0.156
203 | CCCGGAAG | 0.419
204 | CCACATTC | 0.0586
205 | AAAACCCG | 0.319
206 | CCGGCCCG | 0.375
207 | AGGATTCC | 0.223
208 | CACGCGGG | 0.0841
209 | TTGCGAAA | 0.119
210 | AGGCGGAC | 0.211
211 | CTTCTGGA | -0.0291
212 | CATTCCAC | 0.0732
213 | CGTAGAGA | -0.182
214 | CTATAAGC | -0.129
215 | ACCGGGAC | 0.318
216 | CCCCAACA | -0.274
217 | ACGGGGCG | 0.183
218 | ACGGACGG | 0.245
219 | TACCGGTA | 0.103
